Shiga toxin inh: A qHTS for Small Molecule Inhibitors of Shiga Toxin; inhibition, % at 38.7 µM; AID 2315, 2010; Vero cells, Shiga toxin protein synthesis inhibition reporter; 9.2% of 290,000 active; in the data active means inhibition mostly above about 28%, no sharp cut-off; inactive means mostly below about 43%; further: 0% is about no effect
NS1 function inh: qHTS Assay for Inhibitors of Influenza NS1 Protein Function; Potency, µM (doses to about 46.1 µM), for the others: at the highest dose activity, positive = more growth; 0.4% of 270,000 active; further: potency means the concentration at half of the fitted maximal effect; actives are rising curves; nearly all actives have a fitted effect of over 50% in size
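Compounds were scored for reversing the slow growth caused by influenza A NS1 in S. cerevisiae, measured by optical density at 600 nm. Assay medium contained 2% galactose at pH 6.0; NS1-free yeast of the same strain were the positive control.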
Pf growth 96h: Primary qHTS for delayed death inhibitors of the malarial parasite plastid, 96 hour incubation; P. falciparum luciferase reporter growth, 96 h; 6.9% of 320,000 active; Potency, µM (highest dose often 28.7 µM), inactives show top-dose activity change, negative = inhibition, hits mostly inhibitors; active means well fitted inhibition curve with a large enough effect; inconclusive means small, poorly fitted or top-dose-only effect, or another doubt; inactive means no such curve, though single readings can be large or run the other way; further: potency means the concentration at half of the fitted maximal effect; on the % scale 0 is the no-effect control and ±100 the full control effect
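Infected RBCs, 2% Hct / 0.05% parasitemia final; luciferase-reporter P. falciparum; cpd 96 h, 37 C, 5% CO2; luciferase detection reagent; luminescence.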
Cycloheximide cs: Cycloheximide Counterscreen for Small Molecule Inhibitors of Shiga Toxin. 12% of 300,000 active. max response, %. cell reporter, cycloheximide protein synthesis inhibition counterscreen. AID 2314, 2010; in the data active means max response mostly above about 13%, no sharp cut-off; inactive means mostly below about 14%; further: read at 38.3 µM for the half of the compounds with a filed dose; 0% is about no effect
Pf growth 48h: Primary qHTS for delayed death inhibitors of the malarial parasite plastid, 48 hour incubation. P. falciparum luciferase growth in erythrocytes, 48 h. Potency, µM (top dose mostly 28.7 µM), for the others: top-dose activity change, negative = inhibition, actives largely listed as inhibitors. 5.9% of 310,000 active; active means well fitted inhibition curve with a large enough effect; inconclusive means small, poorly fitted or top-dose-only effect, or another doubt; inactive means no such curve, though single readings can be large or run the other way; further: potency means the concentration at half of the fitted maximal effect; on the % scale 0 is the no-effect control and ±100 the full control effect
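Erythrocytes infected with P. falciparum carrying an integrated firefly luciferase reporter (2% hematocrit, 0.1% parasitemia final) were exposed to compounds in RPMI 1640 with 0.5% Albumax at 37 C, 5% CO2. Growth inhibition was scored as reduced luminescence.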
SARS PLP yeast: qHTS of Yeast-based Assay for SARS-CoV PLP. AID 485353, 2010. S. cerevisiae expressing SARS-CoV PLpro, growth rescue. Potency, µM (series often up to 32.9 µM), inactives show top-dose activity, positive = growth rescue, actives largely listed as activators. 0.19% of 330,000 active; further: potency means the concentration at half of the fitted maximal effect; 0% is about no effect; nearly all actives have a fitted effect of over 55% in size
* marks the source's active call; other numbers are inactive results; i = inactive; ? = inconclusive; . = no result given. Shown are actives, neighbours in structure and some others; about 21% of the full set was active somewhere. Unless noted, the call rests on the fitted dose curve.

SMILES	Shiga toxin inh	NS1 function inh	Pf growth 96h	Cycloheximide cs	Pf growth 48h	SARS PLP yeast
COc1ccc(CSc2nc3ccccc3[nH]2)cc1	74*	-2%	i	35*	374%	-18%
CCC1CCCCN1C(=O)COC(=O)COc1ccc(Br)cc1 (stereo not given)	.	.	.	.	.	0%
CSCC[C@H](NC(=O)Nc1cccc(Br)c1)C(=O)O	11	1%	43%	-3	40%	1%
COc1ccc(S(=O)(=O)NCCc2c[nH]c3ccc(C)cc23)cc1	-3	11%	6%	-1	2%	0%
O=C(O)c1csc(-c2ccc(Cl)cc2)n1	-6	.	56%	2	7%	0%
Nc1cccc(CCc2nc3cc4ccccc4cc3[nH]2)c1	36*	10%	?	22*	203%	3%
CCOc1ccc(C(=O)NNC(=O)C2CC(=O)N(c3ccc(C)cc3)C2)cc1 (stereo not given)	.	.	10%	.	0%	2%
Cc1nc(-c2coc3cc(O)c(C)cc3c2=O)cs1	39	-55%	.	21*	37%	-10%
COc1ccc(/C=N/Nc2nc(NCc3ccco3)nc(Nc3ccc(OC)cc3)n2)cc1	3	?	?	-3	15µM*	-4%
O=C(NCc1cccnc1)C(=O)N/N=C/c1ccc([N+](=O)[O-])cc1	-3	.	?	4	16%	1%
CCc1cccc(NC(=O)C(NC(=O)C2CCCCC2)C(C)C)c1 (stereo not given)	-5	.	8%	-4	?	-3%
O=C(Cc1ccccc1)Nc1ccc(NC(=O)c2cccs2)cc1	25	.	24%	15	-8%	-6%
COc1cc(/C=C/C(=O)N2CCN(c3ccccn3)CC2)cc(OC)c1OC	-8	-5%	?	-1	?	9%
COC(=O)CSc1nc2cc(C)cc(C)c2cc1C#N	-10	-6%	0%	-2	65%	4%
COc1cc(C)c(Cl)cc1S(=O)(=O)N1CCSC1	-5	-1%	12µM*	-1	-3%	-5%
COc1ccc(C2=Nn3c(nnc3-c3ccccc3OC)SC2)c(OC)c1	-7	.	.	-1	.	.
Cc1ccccc1NC(=O)COC(=O)c1ccc2c(c1)OCCO2	.	.	19%	.	-9%	-1%
CN(C)c1ccc(CNc2ccc3c(c2)ncn3C(C)(C)C)cc1	58*	-2%	18%	28*	13%	0%
COc1ccc(NC(=O)c2oc3ccccc3c2NC(=O)C2CCCO2)cc1OC (stereo not given)	29	.	43%	37*	?	1%
O=C(O)CCNC(=O)C12CC3CC(CC(C3)C1)C2	-5	.	114%	8	24%	2%
COC(c1ccccc1)c1nnc(CCC(=O)N(C)Cc2cccc(-n3cccn3)c2)o1 (stereo not given)	107*	-6%	-19%	33*	-5%	-1%
O=C1Nc2ccccc2/C1=N/N=C/c1cccc(O)c1	48*	-38%	24%	49*	2%	-2%
COc1ccc(NC(=O)c2[nH]ncc2[N+](=O)[O-])cc1	64	.	-6%	26*	204%	-3%
COc1ccc(C(C[N+](=O)[O-])c2c(C)[nH]n(-c3ccccc3)c2=O)cc1 (stereo not given)	20	-75%	1%	-1	3%	-10%
Cc1ccc(OCCSc2nc(N)cc(N)n2)cc1	130*	.	?	53*	438%	-11%
SMILES	Shiga toxin inh	NS1 function inh	Pf growth 96h	Cycloheximide cs	Pf growth 48h	SARS PLP yeast
Cc1cc(NC(=O)/C=C/c2ccc(Cl)cc2)no1	73*	-1%	45%	23*	?	-15%
O=C(CN1CCN(c2ccc(C(F)(F)F)cn2)CC1)NCc1ccc2c(c1)OCO2	14	-1%	?	8	0%	0%
COc1ccc(C2C(CC(=O)O)=C(Nc3ccccc3)C(=O)N2c2ccccc2)cc1 (stereo not given)	132	.	10%	37*	75%	-1%
Cc1c(C)c2ccc(OCC(=O)N3CCOCC3)c(C)c2oc1=O	25	.	-25%	20*	24%	-2%
OCCN1CCN(CCOc2ccccc2-c2ccccc2)CC1	-6	11%	-35%	-1	-13%	-3%
Cc1cccc(OCC(=O)Nc2nnn(C)n2)c1C	8	-1%	-24%	5	-4%	8%
Cc1cc(C)n2nc(SCC(=O)Nc3ccc(F)c(F)c3F)nc2n1	.	.	?	.	?	8%
COCCCNC(=S)NNC(=O)c1ccc2c(c1)OCO2	-1	?	?	0	97%	-12%
COc1ccc(S(=O)(=O)Nc2nnc(Cc3ccc(OC)c(OC)c3)s2)cc1	21	12%	45%	9.2*	56%	0%
Cc1cc(C(=O)O/N=C(\N)c2ccc(C(C)(C)C)cc2)no1	42*	1%	463%	33*	362%	-1%
CN(C)C=NC1=NN(c2cccc(C(F)(F)F)c2)CC1	43*	-23%	?	43*	14%	-17%
O=S(=O)(Nc1ccc(N2CCCCC2)cc1)c1cccc2cccnc12	-3	29%	-26%	7	-9%	?
COc1ccc(-n2c(C)nc(=O)c(-c3ccccc3)c2C)cc1	-3	1%	9.3µM*	-3	-19%	-14%
CC(C)N(CCc1ccncc1)C(=O)Nc1ccc(Cl)c(Cl)c1	-4	-193%	?	-3	.	-26%
Cc1nc(Nc2ccc(Cl)c(Cl)c2)sc1C(=O)Nc1ccccc1	-28	3%	?	25*	?	-84%
Cc1onc(-c2ccccc2Cl)c1C(N)=O	-4	1%	-3%	3	9%	-3%
Cc1ccc(O)c(C(CC(=O)N2CCCC2)c2ccccc2)c1 (stereo not given)	6	-5%	0.37µM*	-1	-1%	28%
COc1ccc(C)cc1NC(=O)C1COc2ccccc2O1 (stereo not given)	103*	.	?	38*	-3%	-5%
Cc1ccc(Nc2ccccc2)nn1	25	3%	54%	15	12%	-1%
N/C(CS(=O)(=O)c1ccccn1)=N\OC(=O)c1ccccc1Cl	57*	-7%	156%	40*	62%	0%
CC(C)c1cc2cc3ccc(=O)oc3cc2o1	64*	-12%	?	33*	.	-2%

Screening data deposited in PubChem BioAssay by National Center for Advancing Translational Sciences (NCATS).
